Assay results: PubChem BioAssay AID1159580 (chemical genetic matrix, 2015)
Out of some 5,500 compounds screened, about 2,000 (36%) were called active. Not shown: some 18% with an inconclusive outcome. No stated cut-off is given here; in the data, active means normalized growth mostly below about 0.91 (no sharp cut-off); inconclusive means no clear call, values can overlap the other calls; inactive means mostly above about 0.92. The list shows a part of the results.

Experiment: chemical genetic growth profiling, strain panel (AID 1159580);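 further: tested at 20 µM; growth read once vehicle control cultures reached saturation at 30 °C; 1 = growth at the plate median or of vehicle wells; lower values mean less growth of the strain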
Conditions: growth OD

Measured: normalized growth

COc1ccccc1OCCNCC(O)COc1cccc2[nH]c3ccccc3c12 (stereo unspecified)
inactive: S. cerevisiae deletion strains, locus YKL009W, strain mrt4, hits give low values 1.01 | S. cerevisiae deletion strains, locus YKL068W, hits give low values 1.01 | S. cerevisiae deletion strains, locus YKL085W, strain MDH1 (second series), hits give low values 1.01 | S. cerevisiae deletion strains, locus YKL085W, strain MDH1, hits give low values 1.01 | S. cerevisiae deletion strains, locus YKL160W, strain elf1, hits give low values 1.01 | S. cerevisiae deletion strains, locus YKL190W, strain CNB1, hits give low values 0.997 | S. cerevisiae deletion strains, locus YKR001C, strain vps1, hits give low values 1.05 | S. cerevisiae deletion strains, locus YKR026C, strain gcn3, hits give low values 1.02 | S. cerevisiae deletion strains, locus YKR091W, strain srl3, hits give low values 1.01 | S. cerevisiae deletion strains, locus YLL001W, strain dnm1, hits give low values 1.01 | S. cerevisiae deletion strains, locus YLL026W, hits give low values 1.02 | S. cerevisiae deletion strains, locus YLL041C, strain sdh2, hits give low values 1.01 | S. cerevisiae deletion strains, locus YLR027C, strain aat2, hits give low values 1.01 | S. cerevisiae deletion strains, locus YLR039C, strain RIC1, hits give low values 1.09 | S. cerevisiae deletion strains, locus YLR058C, strain SHM2, hits give low values 1 | S. cerevisiae deletion strains, locus YLR102C, strain apc9, hits give low values 1 | S. cerevisiae deletion strains, locus YLR113W, strain HOG1, hits give low values 0.987 | S. cerevisiae deletion strains, locus YLR221C, strain rsa3, hits give low values 1.01 | S. cerevisiae deletion strains, locus YLR258W, strain gsy2, hits give low values 1.02 | S. cerevisiae deletion strains, locus YLR262C, strain YPT6 (second series), hits give low values 1.05 | S. cerevisiae deletion strains, locus YLR262C, strain YPT6, hits give low values 1.06 | S. cerevisiae deletion strains, locus YLR268W, strain sec22, hits give low values 1.01 | S. cerevisiae deletion strains, locus YLR320W, strain mms22, hits give low values 1.02 | S. cerevisiae deletion strains, locus YLR330W, strain CHS5, hits give low values 1.01 | S. cerevisiae deletion strains, locus YLR342W, strain FKS1 (second series), hits give low values 0.993 | S. cerevisiae deletion strains, locus YLR342W, strain FKS1, hits give low values 1.01 | S. cerevisiae deletion strains, locus YLR357W, strain rsc2, hits give low values 1 | S. cerevisiae deletion strains, locus YLR370C, strain arc18, hits give low values 1.01 | S. cerevisiae deletion strains, locus YLR371W, strain rom2, hits give low values 1.01 | S. cerevisiae deletion strains, locus YLR384C, strain iki3, hits give low values 1.03 | S. cerevisiae deletion strains, locus YLR418C, strain cdc73, hits give low values 0.999 | S. cerevisiae deletion strains, locus YML016C, strain PPZ1, hits give low values 1.01 | S. cerevisiae deletion strains, locus YML032C, strain rad52, hits give low values 1.02 | S. cerevisiae deletion strains, locus YML120C, strain ndi1, hits give low values 1.01 | S. cerevisiae deletion strains, locus YML124C, strain tub3, hits give low values 1.02 | S. cerevisiae deletion strains, locus YMR058W, strain fet3, hits give low values 1.03 | S. cerevisiae deletion strains, locus YMR078C, strain ctf18, hits give low values 1.02 | S. cerevisiae deletion strains, locus YMR125W, strain sto1, hits give low values 1.01 | S. cerevisiae deletion strains, locus YMR129W, hits give low values 1.01 | S. cerevisiae deletion strains, locus YMR205C, strain PFK2, hits give low values 1.04 | S. cerevisiae deletion strains, locus YMR223W, strain ubp8, hits give low values 1 | S. cerevisiae deletion strains, locus YMR231W, strain pep5, hits give low values 1.01 | S. cerevisiae deletion strains, locus YMR263W, strain SAP30, hits give low values 0.979 | S. cerevisiae deletion strains, locus YMR307W, strain GAS1, hits give low values 0.972 | S. cerevisiae deletion strains, locus YNL067W, strain RPL9B, hits give low values 0.962 | S. cerevisiae deletion strains, locus YNL071W, strain lat1, hits give low values 0.996 | S. cerevisiae deletion strains, locus YNL128W, strain TEP1, hits give low values 1 | S. cerevisiae deletion strains, locus YNL153C, strain GIM3, hits give low values 1 | S. cerevisiae deletion strains, locus YNL183C, strain NPR1, hits give low values 0.962 | S. cerevisiae deletion strains, locus YNL209W, strain ssb2, hits give low values 1.02 | S. cerevisiae deletion strains, locus YNL233W, strain BNI4, hits give low values 1 | S. cerevisiae deletion strains, locus YNL248C, strain rpa49, hits give low values 1.02 | S. cerevisiae deletion strains, locus YNL250W, strain rad50, hits give low values 1 | S. cerevisiae deletion strains, locus YNL271C, strain bni1, hits give low values 1.02 | S. cerevisiae deletion strains, locus YNL298W, strain CLA4, hits give low values 1.03 | S. cerevisiae deletion strains, locus YNL307C, strain MCK1, hits give low values 1.01 | S. cerevisiae deletion strains, locus YNL322C, strain KRE1 (second series), hits give low values 0.989 | S. cerevisiae deletion strains, locus YNL322C, strain KRE1, hits give low values 1 | S. cerevisiae deletion strains, locus YNR049C, strain mso1, hits give low values 1.01 | S. cerevisiae deletion strains, locus YNR052C, strain pop2, hits give low values 1.01 | S. cerevisiae deletion strains, locus YOL006C, strain TOP1, hits give low values 1 | S. cerevisiae deletion strains, locus YOL012C, strain htz1 0.91 | S. cerevisiae deletion strains, locus YOL147C, strain pex11, hits give low values 1.01 | S. cerevisiae deletion strains, locus YOR001W, strain rrp6, hits give low values 1.01 | S. cerevisiae deletion strains, locus YOR061W, strain CKA2, hits give low values 1.01 | S. cerevisiae deletion strains, locus YOR069W, strain VPS5, hits give low values 0.997 | S. cerevisiae deletion strains, locus YOR070C, strain gyp1, hits give low values 1 | S. cerevisiae deletion strains, locus YOR080W, strain dia2, hits give low values 1 | S. cerevisiae deletion strains, locus YOR083W, strain WHI5, hits give low values 1 | S. cerevisiae deletion strains, locus YOR106W, strain vam3, hits give low values 1.02 | S. cerevisiae deletion strains, locus YOR136W, strain idh2, hits give low values 1.02 | S. cerevisiae deletion strains, locus YOR144C, strain elg1, hits give low values 1.02 | S. cerevisiae deletion strains, locus YOR184W, strain ser1, hits give low values 0.999 | S. cerevisiae deletion strains, locus YOR231W, strain MKK1, hits give low values 0.999 | S. cerevisiae deletion strains, locus YOR265W, strain rbl2, hits give low values 0.996 | S. cerevisiae deletion strains, locus YOR270C, strain vph1, hits give low values 1.03 | S. cerevisiae deletion strains, locus YOR290C, strain snf2, hits give low values 1.01 | S. cerevisiae deletion strains, locus YOR316C, strain cot1, hits give low values 1.02 | S. cerevisiae deletion strains, locus YPL051W, strain arl3, hits give low values 1.01 | S. cerevisiae deletion strains, locus YPL055C, strain LGE1, hits give low values 1.01 | S. cerevisiae deletion strains, locus YPL078C, strain atp4, hits give low values 1.03 | S. cerevisiae deletion strains, locus YPL106C, strain sse1, hits give low values 1.02 | S. cerevisiae deletion strains, locus YPL240C, strain hsp82, hits give low values 1.01 | S. cerevisiae deletion strains, locus YPL241C, strain CIN2, hits give low values 0.996 | S. cerevisiae deletion strains, locus YPL256C, strain CLN2, hits give low values 0.994 | S. cerevisiae deletion strains, locus YPR119W, strain clb2, hits give low values 1.02 | S. cerevisiae deletion strains, locus YPR141C, strain kar3, hits give low values 1.03 | S. cerevisiae deletion strains, locus YPR163C, strain tif3, hits give low values 1.02 | S. cerevisiae deletion strains, locus YPR167C, strain met16, hits give low values 1.02 | S. cerevisiae deletion strains, strain wtn01, hits give low values 1.01 | S. cerevisiae strains, strain wild type, hits give low values 0.984
